# KDM5B inh: KDM5B demethylase inhibition. Q9UGL1. KDM5B demethylase, FDH-coupled NADH fluorescence (FDH is formaldehyde dehydrogenase). Potency, µM (highest dose often 57.7 µM), hits mostly inhibitors. 220,000 tested, 2.6% active. AID 1347165; active means well fitted inhibition curve with a large enough effect; further: 0% is about no effect; nearly all actives have a fitted effect of over 70% in size
#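 Coupled FDH/NAD⁺ fluorescence readout. KDM5BΔAP 200 nM final; compound titration, 10 min RT preincubation; substrate mix 12.5 µM H3K4me3, 25 µM 2-OG, 50 µM Fe(II), 100 µM ascorbate, 0.25 mM NAD⁺, 0.25 U/mL FDH; ΔRFU over 30 min.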
# An asterisk follows results filed as active; i = inactive. The full list was thinned out, with hits kept by preference. Potency means the concentration at half of the fitted maximal effect.
SMILES,KDM5B inh
CCOC(=O)NNC(=S)NCC1CCCO1 (stereo not drawn),i
CNC(=S)NCCSCc1ccccc1F,i
O=C(Nc1ccccc1OC(F)F)C1=NN(C2CCS(=O)(=O)C2)C(=O)CC1 (stereo not drawn),i
CN(/C=C/C(=O)C(F)(F)F)CC(=O)O,i
CN(c1cc(=O)c2ccnc(-c3cccc(CO)c3)c2o1)C1CCOCC1,40µM*
CC(C)(C)c1oc(C(N)=O)cc1CN1CCCC(CO)(CC2CC2)C1 (stereo not drawn),i
O=Cc1cccc(-c2ccc(C(=O)O)o2)c1,126µM*
COCc1nc(C2CC(N)C2)cc(N2CCC3(CC2)CNC(=O)O3)n1 (stereo not drawn),i
CN1CCCC1CNC(=O)c1cc2ccccc2s1 (stereo not drawn),i
COC(=O)CCNC(=O)c1ccc(C(C)(C)C)cc1,i
COc1ccc(OC)c(C(C)NC(=O)CCc2cccs2)c1 (stereo not drawn),i
c1ccc(CCCN2CC[C@H](c3nnc(-c4ccccc4)o3)C2)cc1,32µM*
c1ccc(CN2CCNc3cc(-c4cccnc4)ncc3C2)cc1,32µM*
C=CCNC(=O)CCNC(=O)c1ccc(C(C)(C)C)cc1,i
O=C(COc1ccc(Cl)cc1Cl)c1ccccc1,i
N#Cc1ccc(NC(=O)CNc2cc(S(=O)(=O)N3CCCCC3)ccc2N2CCCCC2)cc1,i
Cc1cc(-c2cc3c(ccn3C)c(C(=O)NCc3c(C)cc(C)[nH]c3=O)n2)ccn1,i
CC(C)NC(=O)[C@@H]1C[C@@H](NC(=O)c2cnc3c(O)cccn3c2=O)CN1C,35µM*
O=C(Nc1c(-c2ccc(F)cc2)nc2ccccn12)c1ccccc1F,i
BrCCC1CCCCN1 (stereo not drawn),i
Cc1cccc(NC(=O)N2CC(Oc3ccc(-c4nc(-c5ccccc5)no4)cc3)C2)c1,13µM*
CCCNC(=O)c1cc(-c2ccccc2OC)nc2ccccc12,i
Cc1cc(C)n(CC(=O)N[C@@H]2CN(Cc3ccccc3)C[C@H]2CN(C)C)c(=O)n1,8.9µM*
N#C/C(=C\c1cn(Cc2ccc(F)cc2)c2ccccc12)C(N)=O,i
CN(C(=O)Cc1cccs1)C1(C(=O)NC2CCCCC2)CCCCC1,i
SMILES,KDM5B inh
COc1ccccc1CNC(=O)Cn1c(=O)c2c(ncn2C2CCCC2)n(Cc2ccccc2)c1=O,i
O=C(Cn1c(-c2cscn2)nc2ccccc21)Nc1ccc(N2CCCC2=O)cc1,i
Cc1ccccc1-c1nnc(SCc2coc(-c3cccs3)n2)n1C,i
CC(C)(C)c1coc([C@@H]2COCCN2Cc2ccc(Cl)cc2)n1,i
COc1cccc(C(CNC(=O)C2CCN(S(=O)(=O)c3ccc(C)c(C)c3)CC2)N(C)C)c1 (stereo not drawn),i
COc1ccc(C(=O)Nc2ccc3oc(-c4ccccc4F)cc(=O)c3c2)cc1,i
CCC(C)NC(=O)Nc1ccc2nc(N3CCOCC3)cc(C)c2c1 (stereo not drawn),i
O=c1c2nc(-c3ccccc3C(F)(F)F)ccc2ncn1C1CC1,i
O=C(Cc1c(F)cccc1Cl)NCC(=O)N1CCN(c2ccccn2)CC1,25µM*
CCCC(=O)Nc1cnc(-c2ccc(C)cc2)nc1,i
Cc1noc2c(NCCN(C)C)cc(-c3ccc(F)cc3)nc12,i
CN(C)c1cccc(-c2nccc3c(=O)cc(N4CCOCC4)oc23)c1,35µM*
Cc1cc(C(=O)N2CCCC(C(=O)Nc3cccc(-c4cc5ccccc5[nH]4)c3)C2)nn1C (stereo not drawn),32µM*
Cc1noc2c(Nc3ccc(C(N)=O)cc3)cc(-c3ccc(F)cc3)nc12,16µM*
Cc1ccccc1CN1CCCC2(Cc3ccccc3CNC2=O)C1 (stereo not drawn),i
Cn1cc(CC(=O)N2CCCc3ncc(C(=O)NCCc4ccccc4)cc32)c2ccccc21,i
Clc1ccc(-c2cnc(CSc3n[nH]c(-c4ccccc4)n3)o2)cc1,i
CN(C)C[C@@H]1CN(c2ncccn2)C[C@H]1NC(=O)c1cccc2[nH]ccc12,i
CCNC(=O)C(C)NC(=O)CCc1ncc(-c2ccc(CC(C)C)cc2)o1 (stereo not drawn),i
CCn1c(CNC(C)c2ccccc2)nc2cc(S(=O)(=O)N3CCOCC3)ccc21 (stereo not drawn),i
Cc1ccc(-n2nc(C(=O)NCCN(C)C)c(=O)n(C)c2=O)cc1,i
O=C(c1cc2c(s1)CN(C1CCCC1)C2)N1CCCN(c2ncccn2)CC1,6.3µM*
CC(=O)NC(C)c1ccc([N+](=O)[O-])cc1 (stereo not drawn),i
O=C(O)c1cc2cn(C3CC3)cc2s1,25µM*
Cc1ccc(NC(=O)Cn2c(-c3ccc(Cl)cc3)nc(C)c(CCO)c2=O)c(C)c1,i
SMILES,KDM5B inh
O=C(N[C@@H]1C[C@H](Cn2cc(CN3CCS(=O)(=O)CC3)nn2)[C@@H](O)[C@H]1O)c1cncnc1,14µM*
Cc1ccccc1NC(=O)N1CCC(CCNC(=O)C2CC2)CC1,i
CCCCNC(=O)c1ccc2c(c1)N(Cc1ccccc1)C(=O)CS2=O (stereo not drawn),i
CC1(C(=O)Nc2ccc(C(N)=O)cc2)CCCc2cnc(Nc3ccccc3)nc21 (stereo not drawn),i
Cc1cn2nnc(C(=O)NCc3ccc4c(c3)OCO4)c2c(=O)[nH]1,i
CCC(C)NC(=S)Nc1cccc(C)c1 (stereo not drawn),i
O=C(c1ccccc1-c1ncc[nH]1)N1CC[C@@H](c2ccc3c(c2)OCO3)[C@H](O)C1,i
COc1ccccc1-c1cnc(Nc2cccnc2OC)c2c1CCO2,35µM*
O=C(O)C(c1c[nH]c2ccc(Br)cc12)N1CCN(Cc2ccc(Cl)cc2Cl)CC1 (stereo not drawn),i
O=C(O)CS(=O)(=O)Cc1ccc(Cl)cc1,i
O=C(NCCCO)c1ccc2c(c1)C1(CCN(CC3CC3)C1)CN2Cc1ccccc1 (stereo not drawn),35µM*
O=C(NCc1nnc2cc(-c3nc(C4CC4)no3)ccn12)c1ccc(F)c(F)c1,28µM*
COC(=O)COc1ccc2c(=O)c(Oc3ccccc3OC)c(C)oc2c1,i
O=C(NCCc1ccc(Cl)cc1)c1nc(-c2cccc(F)c2)c2cnccn12,28µM*
CSc1ccc(NC(=O)C2CCCCC2)cc1,i
Cc1ccc(/C=C/S(=O)(=O)NCC(=O)OCC(=O)c2c[nH]c3ccccc23)cc1,i
CCc1ccc2oc(C(=O)NCC(c3ccco3)N3CCOCC3)cc(=O)c2c1 (stereo not drawn),i
O=C(O)CSCc1ccncc1,i
COc1nccnc1NC1CCN(C(=O)c2ccc3nc[nH]c3c2)CC1,28µM*
Cc1nc2c(c(-c3ccc(Cl)cc3)n1)CCN(C(=O)c1ccc(F)cc1)CC2,i
Cc1ccccc1NC(=O)N(Cc1nnc2n1CCCCC2)c1ccc(F)cc1,i
Cc1noc([C@@H]2CN(Cc3ccncc3F)C[C@H]2CO)n1,i
O=C(c1cc(=O)c2cc(Br)ccc2o1)N(Cc1cccs1)c1ccccn1,i
O=c1cc(-c2ccccc2)nc2n(Cc3cccc(F)c3)c3ccccc3n12,i

# Screening data deposited in PubChem by National Center for Advancing Translational Sciences (NCATS).
